The assay has as its target AMP-activated protein kinase, AMPK (Homo sapiens) (UniProt P54646+O43741+P54619+Q9UGJ0+Q9Y478+Q13131+Q9UGI9). Briefly: AMP-dependent Kinase enzyme assay. An in vitro enzyme assay that detects ADP turnover that is directly proportional to AMPK activity. This uses naive AMPK that is activated during the assay with MK-8722. It counts as functional. The arrangement: scale not given: direction of the effect not stated beside the values. The conditions noted are these: 30 µM.
Consider `CN(C)c1nccnc1C1CCN(C(=O)C2(C)CCCCN2C)CC1` (centres undefined), for which the Percent Effect was 9.26%.

For `NC(=O)c1cc(C2CCCN(Cc3ccc4c(c3)OCCO4)C2)n[nH]1` (centres undefined), the Percent Effect turned out to be 3.64%.

Take `CN(Cc1nc2ccccc2n1C)C(=O)CCc1cscn1`: the Percent Effect stood at 3.49%.

For `CC(C)(C)C(NC(=O)CCS(C)(=O)=O)c1ccc(F)cc1F` (centres undefined), the Percent Effect was determined as 0.0332%.

For the compound `CC1(C)CC(CN2CCC3(CCC(=O)N(C4CCC4)C3)CC2)CCO1` (centres undefined), the Percent Effect is -1.15%.

As to `Cc1nc(C(C)C)sc1C(C)N(C)C(=O)c1ccc(=O)n(C)c1` (centres undefined), the Percent Effect was determined as 5.47%.

On to `COc1cccc(-c2ncc(CN3CC[C@H]4CC[C@@H](C3)N4)s2)c1`, for which the Percent Effect was determined as 7.14%.

Regarding `CNC(=O)c1cn2cc(-c3cccc(Cl)c3)n(CC3CC3)c(=O)c2n1`, the Percent Effect was -3.37%.

Regarding `CCc1ccc(C(=O)NC[C@H]2CCCN2C(=O)c2ccc(CC)o2)o1`, the Percent Effect is -0.868%.

With `COCCC(=O)NCc1ccc(-c2ncncc2C(=O)N(C)C)cc1`, the Percent Effect was -7.24%.

Turning to `Cc1ccc(C)n1-c1ccsc1C(=O)NCC(=O)N1CCCC1`, the Percent Effect was 2.6%.

Regarding `Cc1cc(C[S+]([O-])Cc2ccccc2C)no1` (centres undefined), the Percent Effect was 5.62%.

On to `CC(C)(C)c1ccc(-n2ncc3c2CCCC3N)cc1` (centres undefined), for which the Percent Effect came to 5.4%.

As to `O=C(NCc1ccc(-n2cncn2)nc1)c1cnccn1`, the Percent Effect was -5.91%.

For `COc1cc2c(cc1OC)CN(C(=O)NCC1CCCO1)CC2` (centres undefined), the Percent Effect is -8.87%.

`Cc1ccc(-c2noc(Cn3nc(C(N)=O)ccc3=O)n2)cc1`: the Percent Effect amounted to 5.62%.

With `Cc1ccc2nc(CN3CCCCC3CCn3cccn3)cn2c1` (centres undefined), the Percent Effect came to 4.05%.

On to `Cc1nc2c(c(=O)[nH]1)CN(C(=O)CC[C@@H]1CCCN3CCCC[C@H]13)C2`, for which the Percent Effect came out at 16.1%.

As to `NC(=O)c1ccnc(N2CCCC(CO)(Cc3ccccc3)C2)c1` (centres undefined), the Percent Effect is 11.6%.

(Values after ChEMBL document CHEMBL3988442, “University of Dundee, Small-Polar-MMV Screening Library” (2021).)
